Compound activity deposited in PubChem BioAssay by National Center for Advancing Translational Sciences (NCATS).
This is a sample that favours compounds with a hit; in the whole collection about 9.4% have one here.
Rab9 prom act: Rab9 promoter activation; AID 485297; Potency, µM (series often up to 9.22 µM), for the others: top-dose activation, negative = inhibition, hits mostly activators; Huh7 Rab9 promoter-luciferase reporter, luminescence, 24 h; 320,000 compounds, 2.8% hits; note: % of control where 0% means no effect; nearly all actives have a fitted effect of over 60% in size
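Quantitative HTS format; Huh7 Rab9-luciferase reporter cells (1500/well) receive compound 2 h post-plating, incubate 24 h at 37 °C, then get luciferase reagent for 10 min before luminescence reading.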
ELG1 repair inh: blocks ELG1-dependent DNA repair in HEK293T cells | 330,000 compounds, 2.3% hits | Potency, µM (titrated, usually from 46.1 µM), inactives show at the top dose activity change, negative = inhibition, hits mostly inhibitors | HEK293T ELG1-luciferase reporter, luminescence, 16 h; DNA damage induced by 5-fluorouridine; note: % is set by controls: 0 for no effect and ±100 for the full control effect; nearly all actives have a fitted effect of over 55% in size
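HEK293T cells expressing luciferase-tagged ELG1 (2,000/well) received 5-Fluorouridine plus compound or DMSO for 16 hr at 37 °C. Luciferase was read by ONE-Glo luminescence after 30 min at room temperature.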
FLuc modulator: firefly luciferase modulation, counter-screen for miR-21 project; Potency, µM (titrated, usually from 57.5 µM), for inactives: at the top dose activity change, negative = inhibition, usual class: inhibitors; P08659; purified FLuc, Km substrates, luminescence inhibition; 360,000 compounds, 6.9% hits; AID 588342;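 note: plate controls were vehicle for no effect and reference inhibitor for full effect; nearly all actives have a fitted effect of over 55% in size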
Target sequence (P08659 whole entry, looked up): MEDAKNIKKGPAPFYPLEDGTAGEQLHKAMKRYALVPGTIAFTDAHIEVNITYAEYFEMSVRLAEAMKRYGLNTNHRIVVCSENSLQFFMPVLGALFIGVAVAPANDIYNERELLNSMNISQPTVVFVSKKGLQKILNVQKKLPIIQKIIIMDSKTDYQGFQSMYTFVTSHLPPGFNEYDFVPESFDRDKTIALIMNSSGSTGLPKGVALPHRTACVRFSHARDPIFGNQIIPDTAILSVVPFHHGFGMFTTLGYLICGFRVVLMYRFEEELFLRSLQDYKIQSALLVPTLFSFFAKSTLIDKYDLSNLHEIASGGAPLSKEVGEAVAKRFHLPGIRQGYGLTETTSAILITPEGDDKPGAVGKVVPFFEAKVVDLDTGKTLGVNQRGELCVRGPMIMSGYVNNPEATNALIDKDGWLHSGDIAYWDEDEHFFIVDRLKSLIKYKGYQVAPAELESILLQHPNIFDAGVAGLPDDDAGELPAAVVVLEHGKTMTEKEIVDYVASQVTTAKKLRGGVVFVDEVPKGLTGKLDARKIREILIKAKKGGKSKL
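Purified P. pyralis luciferase, 10 nM final, with Km-level 10 uM D-luciferin and 10 uM ATP in 50 mM Tris acetate pH 7.5, 10 mM Mg acetate, 0.01% Tween-20, 0.05% BSA; 6-point qHTS titration about 60 µM downward; luminescence read.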
NPC1 prom act: activators of NPC1 promoter. Potency, µM (doses to about 9.22 µM), for inactives: top-dose activation, hits mostly activators. Huh7 NPC1 promoter luciferase reporter, 24 h. 320,000 compounds, 2.4% hits. AID 485313; note: % of control where 0% means no effect; nearly all actives have a fitted effect of over 60% in size
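Luminescence from an NPC1 promoter-driven luciferase reporter in stably transfected Huh7 cells was measured after 24 h compound treatment at 37 °C, followed by 10 min ambient incubation with luciferase detection reagent.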
ELG1 genotoxic: inducers of genotoxicity in HEK293T ELG1-luciferase cells. Potency, µM (highest dose often 46 µM), inactives show top-dose activity change, positive = activation, usual class: activators. HEK293T ELG1-luciferase reporter, luminescence, 16 h. 330,000 compounds, 1.3% hits. AID 504466; note: % of control where 0% means no effect; nearly all actives have a fitted effect of over 60% in size
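Genotoxic stress is detected as increased luminescence from luciferase-tagged ELG1 in HEK293T cells, measured with ONE-Glo after a 16 hr treatment at 37 °C.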
SMN2 splice up: enhancers of SMN2 splice variant expression. HEK293 SMN2-luciferase splicing reporter, luminescence, 30-36 h. Potency, µM (series often up to 46.1 µM), for inactives: at the highest dose activity change, positive = activation, usual class: activators. 210,000 compounds, 2.8% hits. AID 1458; note: % of control where 0% means no effect; nearly all actives have a fitted effect of over 55% in size
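HEK293 cells carry an SMN2 minigene-luciferase reporter in which exon 7 inclusion puts luciferase in frame. Cells were seeded at 2000 cells/well, attached for 10-12 hours, then exposed to compounds for 30-36 hours at 37C before ONE-Glo luminescence.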
* marks the source's active call; other numbers are inactive results; ? = inconclusive; . = no result shown; [ ] = remark or other dose. Calls come from the whole dose curve; as a rule, active = well fitted curve in the direction sought with a large enough effect; inconclusive = small, poorly fitted or top-dose-only effect, or another doubt; inactive = no such curve, though single readings can be large; an effect the other way counts as inactive or inconclusive. Potency is the fitted concentration of half-maximal effect.

SMILES | Rab9 prom act | ELG1 repair inh | FLuc modulator | NPC1 prom act | ELG1 genotoxic | SMN2 splice up
COc1cc(=O)n(C)c2c(OC[C@@H](O)C(C)(C)O)cccc12 | . | . | . | . | . | 5.1%[20.6 µM]
COc1ccc(-n2nc(C(=O)NCC(=O)N3CCN(c4ccccc4)CC3)c3ccccc3c2=O)cc1OC | 13.5% | -2.3% | 0.849µM* | ? | 4.2% | .
Cc1nc(-c2ccccc2)sc1CCNC(=O)C(=O)Nc1ccc2c(c1)OCO2 | . | . | 1.3% | . | . | .
Cc1nn(C(=O)c2ccc(Cl)cc2)c(C)c1Sc1ccc(Cl)cc1 | . | . | -0.9% | . | . | -6.3%
Cc1c(Cl)ccc2c(C(=O)NCCN3CCCCC3)cc(-c3ccccn3)nc12 | -4.2% | ? | -1.3% | -11.5% | ? | -23.2%
CCOC(=O)c1cnc(-n2nc(C)cc2C)nc1N(C)C | 4.47µM* | ? | 5.36µM* | ? | ? | ?
CC(C)c1ccc(NC(=O)c2n[nH]c(=O)c3ccccc23)cc1 | 1.58µM* | ? | -0.9% | ? | ? | 5.62µM*
CCc1ccc2nc(N(Cc3cccnc3)C(=O)c3ccc(C#N)cc3)sc2c1 | . | . | -11.2% | . | . | .
COc1cccc(CSc2nc3ccncc3[nH]2)c1 | 2.82µM* | ? | 13.5µM* | 1.58µM* | -17.6% | .
O=C1NC(=S)N/C1=C/c1ccc2ccccc2c1 | 29.0% | 7.2% | -17.5% | 13.8% | 6.5% | .
Cc1ccc(C)c(NC(=S)c2nc3ccccc3s2)c1 | ? | ? | ? | ? | 4.2% | ?
O=C(CCn1c(=O)sc2ccccc21)NCCC1=CCCCC1 | 3.2% | ? | -3.5% | 2.1% | -7.8% | 4.1%
CCOc1ccc(CCNC(=O)COC(=O)c2cc([N+](=O)[O-])ccc2N2CCOCC2)cc1OCC | 4.2% | 18.3µM* | 4.2% | 0.5% | -13.7% | .
O=C(CSc1nc(-c2ccccc2)ns1)N1CCOCC1 | 2.82µM* | ? | ? | 2.51µM* | 23.1µM* | .
Cc1cccc(NC(=O)Cn2nnc3ccccc32)c1 | 2.82µM* | ? | ? | 2.82µM* | ? | 2.2%
O=C(COC(=O)CNC(=O)c1ccc(Br)o1)Nc1ccc2c(c1)OCCO2 | 7.2% | 14.2% | -3.1% | -1.9% | -1.3% | 4.5%
CCOC(=O)c1ccc2nc(NC(=O)C(C)C)sc2c1 | 3.55µM* | ? | 9.53µM* | 1.12µM* | ? | 11.2µM*
O=C(Cc1cccc2ccccc12)NC(=S)Nc1cccc(C(=O)O)c1 | 6.5% | 0.3% | ? | -1.4% | 0.4% | -0.2%
Cc1ccc(C(=O)Nc2cccc(C(=O)NCc3ccccc3)c2)cc1 | 9.8% | ? | 8.49µM* | 12.8% | -8.2% | -14.2%
S=c1[nH]nc(-c2ccccc2)n1/N=C/c1ccc(-c2ccccc2Cl)o1 | -3.1% | 21.9% | -5.5% | -5.2% | -8.2% | ?
COc1cc(OC)cc(-c2cc3nc(C)c(CCC(=O)NCc4ccccc4)c(C)n3n2)c1 | -14.6% | 20.6µM* | ? | -23.3% | -6.9% | -7.0%
CCOc1c(Cl)cc(C(=O)Nc2cccc(C(=O)O)c2)cc1Cl | 0.708µM* | ? | 3.01µM* | 0.562µM* | ? | .
CC(=O)Nc1nc2ccccc2[nH]1 | 0.1% | -10.6% | -1.1% | -5.0% | 0.1% | 20.4%
Clc1ccc(CSc2cc3c(nn2)-c2ccccc2CC3)cc1 | 27.7% | ? | 12µM* | ? | 5.7% | 11.9%
Cc1ccc(S(=O)(=O)N(CC(=O)N2CCc3ccccc3C2)c2ccc(C)c(C)c2)cc1 | . | . | 2.7% | . | . | 18.3%
SMILES | Rab9 prom act | ELG1 repair inh | FLuc modulator | NPC1 prom act | ELG1 genotoxic | SMN2 splice up
COc1ccc(/C=C/C(=O)Nc2ccc(Cl)c(Cl)c2)cc1 | . | . | 4.78µM* | . | . | 5.7%
COc1ccccc1-c1cc(C(=O)NCc2ccc(F)cc2)no1 | 0.0% | 3.0% | ? | -0.8% | -1.2% | -10.2%
CCOc1ccc(OCC)c(NC(=O)CCc2c(C)nc3c(c2C)c(=O)n(C)c(=O)n3C)c1 | . | . | 0.2% | . | . | 0.4%
CCc1cccc(NC(=O)CC(c2ccc(OC)cc2)N2Cc3ccccc3C2=O)c1 (configuration not stated) | . | . | -15.8% | . | . | .
COc1ccc2c(c1)c(/C=N/Nc1ccc(C(=O)O)cc1)c(C)n2C | 23.0% | ? | 4.78µM* | ? | ? | .
CCCSc1ncc(Cl)c(C(=O)Nc2sc(C(C)=O)c(C)c2C(=O)OCC)n1 | . | . | 0.0% | . | . | 10.5%
CCc1c(O)nc(SCC(=O)Nc2nc3ccccc3s2)n(-c2ccc(C)cc2)c1=O | 16.1% | ? | 21.3µM* | 19.9% | 17.3% | .
COc1cccc(NC(=O)c2ccc3c(c2)OCO3)c1 | 0.447µM* | ? | 2.69µM* | 0.501µM* | 6.51µM* | .
CC(=O)Nc1ccc(S(=O)(=O)N(Cc2ccccc2)Cc2ccccc2)cc1 | . | . | ? | . | . | -23.0%
Cc1cccc(NC(=O)CSc2nccn2Cc2ccc(F)cc2)c1C | . | . | 2.0% | . | . | .
COc1ccccc1CCNC(=O)c1cnn2c(C(F)F)cc(C)nc12 | -6.0% | -5.7% | 5.8% | -1.4% | -1.0% | 4.6%
O=C(CSc1ncnc2ccccc12)Nc1cc(S(=O)(=O)N2CCCCC2)ccc1Cl | -1.9% | 20.6µM* | ? | -1.1% | -13.3% | -33.9%
O=C(N/N=C/c1c[nH]c2ccccc12)c1cccc(O)c1 | -4.4% | ? | 10.7µM* | -0.3% | 17.3% | .
O=C(COC(=O)/C=C/c1ccc2c(c1)OCO2)Nc1ccccc1 | 4.0% | 19.6% | 21.3µM* | -9.6% | 5.9% | -0.1%
CCCOc1ccc(/C=C/c2c([N+](=O)[O-])c(=O)n(C)c(=O)n2C)cc1 | 0.0% | -20.5% | -2.0% | -7.1% | -6.9% | .
O=C(CSc1nnc(NC(=O)c2c(F)cccc2F)s1)NCc1ccco1 | 2.4% | ? | -16.9% | -3.1% | 11.4% | .
CS(=O)(=O)c1ccc2nc(NC(=O)C3=NN(c4ccccc4)C(=O)CC3)sc2c1 | -0.5% | -3.1% | ? | 0.4% | -7.4% | .
O[C@@](CCN1CCCCC1)(c1ccccc1)C1CCCCC1 | . | . | . | . | . | -13.1%[20.6 µM]
COc1ccccc1/C=C/C(C)=O | -2.2% | 2.1% | 0.7% | -1.7% | -3.3% | -3.1%
COc1ccc(Cl)cc1Nc1cc(C)nc2nc(-c3ccccc3C)nn12 | . | . | -3.4% | . | . | -8.4%
COc1cccc(-n2c(CN3CCN(c4cccc(C)c4)C(C)C3)nc3ccc([N+](=O)[O-])cc3c2=O)c1 (configuration not stated) | -1.5% | 11.6µM* | -0.3% | -0.5% | 0.5% | -4.5%
COCCn1c(=O)[nH]c2cc(C(=O)N3CCN(c4ccc(Cl)cc4)CC3)ccc2c1=O | -12.9% | 18.3µM* | 1.4% | -5.1% | -25.5% | -1.0%
COc1ccc(N2CCN(C(=O)CSc3nc(-c4ccccc4)no3)CC2)cc1 | . | . | 6.7% | . | . | .
